# Source: the supplement of paper PMC6555819
# Legend:
# Experiment in all cases: PBM binding z-score (relative to random genomic background probes); higher = stronger binding; sequences stand for … in GC…GCGATTGACAGCGTAGAATGAAGG
# [1] = test system: PPARg:RXRa DBDmut IVT, anti-RXR (DBD mutation: RXRa K156A/R161A, NR concentration 270 nM, RXRa partner concentration 90 nM)
# How it was run: (§1)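 Each nuclear receptor dimer, without ligand, was incubated for 1 h on custom Agilent 4×180K protein-binding microarrays. Binding was detected with antibodies against each partner (one per run), and scanned fluorescence was regression-normalized. The binding z-scores are referenced to random human genomic background probes.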
# [2] = test system: PPARg:RXRa IVT, anti-PPARg (NR concentration 270 nM, RXRa partner concentration 90 nM)
# How it was run: as §1
# [3] = test system: PPARg DBDmut:RXRa IVT, anti-PPARg (DBD mutation: PPARg1 K132A/R137A, NR concentration 270 nM, RXRa partner concentration 90 nM)
# How it was run: as §1
# [4] = test system: PPARg DBDmut IVT, anti-PPARg (DBD mutation: PPARg1 K132A/R137A, NR concentration 270 nM)
# How it was run: as §1
# [5] = test system: PPARg homodimer (NR concentration 180 nM)
# How it was run: as §1
# [6] = test system: PXR:RXRa (NR concentration 270 nM, RXRa partner concentration 90 nM)
# How it was run: as §1
# [7] = test system: PXR homodimer (NR concentration 270 nM)
# How it was run: as §1
# [8] = test system: RARa:RXR (NR concentration 270 nM, RXRa partner concentration 90 nM)
# How it was run: as §1
# [9] = test system: RARa homodimer (NR concentration 270 nM)
# How it was run: as §1
# [10] = test system: RARb:RXRa (NR concentration 270 nM, RXRa partner concentration 90 nM)
# How it was run: as §1
# [11] = test system: RARb homodimer (NR concentration 270 nM)
# How it was run: as §1
# [12] = test system: RARg:RXRa (NR concentration 270 nM, RXRa partner concentration 90 nM)
# How it was run: as §1
# [13] = test system: RARg homodimer (NR concentration 270 nM)
# How it was run: as §1
# [14] = test system: RXRa DBDmut IVT, anti-RXR (DBD mutation: RXRa K156A/R161A, NR concentration 90 nM)
# How it was run: as §1
# [15] = test system: RXRa homodimer (NR concentration 180 nM)
# How it was run: as §1
# [16] = test system: THRa:RXRa (NR concentration 90 nM, RXRa partner concentration 90 nM)
# How it was run: as §1
# [17] = test system: THRa homodimer (NR concentration 90 nM)
# How it was run: as §1
# [18] = test system: VDR:RXRa (NR concentration 270 nM, RXRa partner concentration 90 nM)
# How it was run: as §1
# [19] = test system: VDR homodimer (NR concentration 270 nM)
# How it was run: as §1
Sequence,PBM binding z-score [1],PBM binding z-score [2],PBM binding z-score [3],PBM binding z-score [4],PBM binding z-score [5],PBM binding z-score [6],PBM binding z-score [7],PBM binding z-score [8],PBM binding z-score [9],PBM binding z-score [10],PBM binding z-score [11],PBM binding z-score [12],PBM binding z-score [13],PBM binding z-score [14],PBM binding z-score [15],PBM binding z-score [16],PBM binding z-score [17],PBM binding z-score [18],PBM binding z-score [19]
GTACCAAGATGAATAGGTCGTTGATGAGTAGGCG,-0.366,-0.096,-0.257,0.255,0.369,-0.0822,0.0588,0.0569,0.21,0.0592,0.283,0.181,0.272,-0.187,0.691,0.143,-0.535,-0.0191,-0.179
TAGCCTAGGTCATTGGGCAAGTATAGTACGCATC,1.66,3.17,0.399,-0.561,1.19,1.64,-0.337,2.38,-0.275,3.66,2.69,3.66,4.09,1.86,2.94,2.63,0.731,2.09,1.44
ATCTCTAGGTAAGAAGTTCAGTGAAAGAGAGGAC,1.18,1.29,0.696,1.32,1.05,0.898,1.32,0.518,0.598,1.49,1.85,1.25,1.48,0.26,0.531,0.982,0.234,0.919,1.52
ACTATTAGTTGACTTAGGGAAACCGATACGACGC,0.323,0.25,1.26,1.45,0.412,-0.145,0.319,0.0911,0.75,0.0734,-0.158,0.158,0.385,0.822,0.147,0.625,0.155,0.0698,0.262
TCAGACAGGTGAAGGTAACGCAGGTACGCAGTCG,2.13,1.24,0.76,0.126,-0.401,0.411,-0.161,0.66,0.254,1.16,0.708,0.407,0.419,0.772,1.05,1.01,0.208,0.637,-0.187
CGTCCAAGGTCAAAGGACAGTGAAGAGATGACGG,2.81,3.71,1.49,0.353,2.89,3.74,0.957,4.39,0.706,5.21,4.02,5.79,6.52,3.52,5.67,3.76,1.95,3.76,2.37
CCAGCCAGGTGAAAGGTAACTCAGTCTGGTACGC,2.75,3.85,-0.331,-0.965,1.03,0.479,-0.522,1.32,-0.603,0.935,0.43,0.724,0.203,-0.519,1.37,1.55,0.326,0.288,-0.192
AGAATGAGGTTACAAAAGATCAGGGAAACGCTTG,3.87,3.13,1.47,0.745,0.909,1.23,0.246,1.88,-0.148,1.81,0.449,1.86,1.58,1.16,2.44,2.6,-0.0281,1.24,0.342
ATACCAAGGTGATCGTGAAGTCGTTGATACTAAC,0.462,1.26,0.643,0.615,0.766,0.468,-0.0567,0.548,0.427,0.582,0.398,0.416,0.171,0.398,0.357,1.01,0.796,0.0498,0.18
ATCTCTAGGTAAAGATAGTTCAGGGAATGCAAAT,2.05,1.37,1.02,0.575,0.895,0.937,0.399,0.601,1.17,0.787,0.997,0.771,0.846,0.0937,0.459,0.742,0.0152,0.786,0.47
CGAACTCGGTCATCCAGGACAGTGAATACATTGA,3.58,2.52,0.285,0.0941,0.363,0.205,-0.0652,0.856,0.205,2.31,1.59,2.22,2.83,0.985,0.784,2.12,0.998,2.61,1.15
ATCTCTAGGTAAAGTACAGTGAAAGATCGATAGA,2.11,2.03,1.17,1.25,1.14,0.119,0.479,0.369,1.59,0.586,0.302,0.498,0.733,0.55,0.366,0.609,0.162,-0.177,0.488
CCTACTGGGCTAAAGGTCATTGATTCCAATGCTC,4.37,6.31,-0.17,-0.112,4.02,4.97,1.35,5.44,0.872,4.26,4.22,4.96,4.27,1.17,5.21,3.15,0.533,4.38,2.18
CCTACTGGGCCGAAAAGGTCATTGATGCCGATAA,0.922,2.21,-1.07,-1.05,1.68,4.56,1.74,4.84,0.458,3.77,4.31,4.56,3.89,0.386,4.95,3,0.639,4.48,2.13
ATACCAAGGTGAGCGTGAGGTCGTTGATACTAAC,1.54,2.2,0.262,-0.46,0.827,3.26,0.571,2.34,0.154,1.97,2,2.92,1.6,0.221,2.01,3.8,2.51,3.32,2.3
CGAACTAGGTCAACCAGGACAGTGAATACATTGA,8.5,8.35,1.56,1.35,1.73,2.02,0.839,2.3,0.835,4.17,3.24,4.4,5.25,1.8,2.99,3.53,1.82,4.96,1.85
GGAACGAGGGCAAGTTAATAGCAGAGTTTGATGG,3.46,2.52,0.284,-0.167,0.47,0.548,0.977,0.427,-0.189,2.26,1.35,1.46,2.01,2.29,0.717,1.2,-0.0334,0.803,1.6
GCGACTGGGGCATCAGCAAGTTACCATAACTTAA,3.88,2.87,-1.33,-0.593,-0.528,-0.359,-0.789,-0.454,-0.707,0.453,-0.0103,0.142,0.0409,-0.018,0.208,-0.53,-0.605,-0.37,-0.296
CCTACAGGGCCACGAAAGGTCATTGATTCAGTGA,0.816,1.87,-0.216,-0.41,2.63,5.61,1.86,5.07,1.07,4.32,5.01,5.13,5.03,0.833,5.27,4.25,0.829,4.61,2.2
ACTCGGAGGACAAAGGGCAGAGCTACGCCAGTGA,0.11,0.678,-1.42,-1.85,0.364,-0.273,-0.407,0.077,-0.16,2.17,1.69,1.81,1.91,0.468,0.615,0.877,-0.631,-0.214,-0.288
CCTATTAGATGACCATAAGGGCAACCGAAGCTCG,-0.108,0.24,0.781,-0.21,1.46,0.624,0.912,0.938,2.1,1.4,1.98,1.02,1.2,0.541,0.88,1.69,1.19,0.352,0.819
GCTCCTAGGTCAACTGATGGTCAGCTAAAGCTCG,4.98,3.97,-0.903,0.266,2.06,2.28,-0.577,3.53,-0.186,4.35,3.8,5.76,5.88,2.02,3.77,3.15,1.7,2.29,0.601
AGTCAAAGTTCACCAGGTAACGTAAGATTCAGCT,1.37,4,1.09,1.39,3.02,4.67,2.63,4.15,1.72,5.18,4.3,6.02,6.53,4.1,5.25,2.88,0.769,4.61,4.32
ATATGTAGGTTACATCCGGGTCATTCAGGCTATG,7.56,7.11,2.58,1.6,2.15,3.62,2.13,3.64,0.928,2.23,3.04,3.77,2.17,1.01,3.39,3.75,2.57,4.26,2.83
ATATGTAGGTTACATCCGGGTCATTCGGGCTATG,7.29,7.46,3.23,1.74,1.58,3.48,1.47,3.61,0.896,2.27,2.99,3.7,2.26,1.22,3.01,3.69,2.36,3.9,3.19
CCTAGCAGGCCAGGGTCTCTCAAGCATTTCGCTT,-0.0358,-0.785,-1.73,-1.57,-0.714,-0.908,-0.933,-0.825,-1.17,-0.0781,-0.597,-0.659,-0.606,-0.912,-0.675,-0.53,-0.611,-0.712,-0.871
CCTACTGGGCCAAAAAGGTCATTGTTGCCGATAA,3.95,3.99,-0.0573,-1.07,2.39,4.29,1.92,4.33,0.787,3.56,4.29,4.28,3.91,0.617,4.21,2.92,0.342,4.46,2.3
CAGACTAGGTCACAGAGGTCAAAGTCCGTGCGTA,7.57,8,2.36,0.704,4.93,6.65,11.5,7.28,2.93,5.07,5.42,7.17,7.46,3.41,7.88,4.6,2.91,7.98,7.08
TTATCAAGGTGAGCTGAGGTCGTTGATCCAACTC,1.53,2.79,0.246,-0.126,0.465,4.8,0.706,1.99,-0.272,1.85,1.62,1.33,1.07,0.397,1.59,4.64,2.47,3.93,2.33
TCTTATAGATCAAAGGTTAAGAAAGCCGAAGCCT,2.07,3.14,0.659,0.755,2.4,2.41,0.154,3.82,0.262,2.06,1.4,2.16,1.15,1.21,3.93,1.51,-0.709,2.27,0.214
